Measured values reported in PubChem BioAssay AID1159580 (chemical genetic matrix, 2015).
Several values for one entry are separate records, joined by “and”; a condition that tells them apart may be missing. Equal values may be shown once. About 2,000 (36%) of roughly 5,500 compounds were called active. Another 18% or so got no clear call; they are omitted. Rule as the data show it: active = normalized growth mostly below about 0.91 (no sharp cut-off); inconclusive = no clear call, values can overlap the other calls; inactive = mostly above about 0.92. This is one part of the list.

Experiment: chemical genetic growth profiling, strain panel (AID 1159580);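 also: tested at 20 µM; growth read once vehicle control cultures reached saturation at 30 °C; 1 = growth at the plate median or of vehicle wells; lower values mean less growth of the strain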
Conditions: S. cerevisiae deletion strains, growth OD

Measured: normalized growth

C=C[C@@]1(C)CC(=O)[C@@]2(O)[C@](C)(O1)[C@@H](OC(C)=O)[C@@H](O)C1C(C)(C)CC[C@H](O)[C@@]12C (stereo partly specified)
inactive: locus YAL013W, strain DEP1, stronger effect = lower value 0.984 | locus YAL021C, strain ccr4, stronger effect = lower value 0.951 | locus YAL026C, strain drs2, stronger effect = lower value 0.978 | locus YAL030W, strain snc1, stronger effect = lower value 0.973 | locus YBL061C, strain skt5, stronger effect = lower value 0.984 | locus YBR009C, strain hhf1, stronger effect = lower value 1 | locus YBR021W, strain FUR4, stronger effect = lower value 1.01 | locus YBR023C, strain chs3, stronger effect = lower value 0.978 | locus YBR171W, strain sec66, stronger effect = lower value 0.992 | locus YBR229C, strain ROT2, stronger effect = lower value 0.947 | locus YBR231C, strain swc5, stronger effect = lower value 1.01 | locus YBR279W, strain paf1, stronger effect = lower value 0.974 | locus YCL011C, strain gbp2, stronger effect = lower value 0.954 | locus YCL016C, strain dcc1, stronger effect = lower value 0.956 | locus YCL029C, strain bik1, stronger effect = lower value 0.977 | locus YCL069W, strain vba3, stronger effect = lower value 0.983 | locus YCR088W, strain abp1, stronger effect = lower value 0.996 | locus YDL005C, strain med2, stronger effect = lower value 0.983 | locus YDL035C, strain GPR1, stronger effect = lower value 0.96 | locus YDL040C, strain nat1, stronger effect = lower value 0.986 | locus YDL074C, strain BRE1, stronger effect = lower value 0.999 | locus YDL101C, strain DUN1, stronger effect = lower value 0.988 | locus YDL134C, strain PPH21, stronger effect = lower value 0.981 | locus YDL185W, strain tfp1, stronger effect = lower value 0.986 | locus YDL192W, strain arf1, stronger effect = lower value 0.976 | locus YDR001C, strain nth1, stronger effect = lower value 0.976 | locus YDR069C, strain doa4, stronger effect = lower value 0.975 | locus YDR101C, strain arx1, stronger effect = lower value 0.986 | locus YDR137W, strain rgp1, stronger effect = lower value 0.989 | locus YDR150W, strain NUM1, stronger effect = lower value 0.972 | locus YDR159W, strain sac3, stronger effect = lower value 1.02 | locus YDR162C, strain NBP2, stronger effect = lower value 0.969 | locus YDR195W, strain ref2 1.02 | locus YDR297W, strain sur2, stronger effect = lower value 0.977 | locus YDR318W, strain mcm21, stronger effect = lower value 0.986 | locus YDR334W, strain swr1, stronger effect = lower value 0.972 | locus YDR335W, strain msn5, stronger effect = lower value 0.988 | locus YDR388W, stronger effect = lower value 0.988 | locus YDR392W, strain spt3, stronger effect = lower value 0.905 | locus YDR502C, strain sam2, stronger effect = lower value 0.965 | locus YEL003W, strain gim4, stronger effect = lower value 0.994 | locus YEL037C, strain rad23, stronger effect = lower value 0.997 | locus YEL061C, strain CIN8 (second series), stronger effect = lower value 0.992 | locus YEL061C, strain CIN8, stronger effect = lower value 0.983 | locus YER015W, strain faa2, stronger effect = lower value 0.993 | locus YER016W, strain bim1, stronger effect = lower value 0.963 | locus YER110C, stronger effect = lower value 0.976 | locus YER111C, strain swi4, stronger effect = lower value 1.01 | locus YER155C, strain BEM2 (second series), stronger effect = lower value 0.999 | locus YER155C, strain BEM2, stronger effect = lower value 1.01 | locus YER167W, strain BCK2, stronger effect = lower value 0.964 | locus YFR010W, strain ubp6, stronger effect = lower value 0.998 | locus YGL078C, strain dbp3, stronger effect = lower value 0.985 | locus YGL086W, strain mad1, stronger effect = lower value 0.984 | locus YGL167C, strain pmr1, stronger effect = lower value 0.99 | locus YGL173C, strain kem1, stronger effect = lower value 0.987 | locus YGL227W, strain vid30, stronger effect = lower value 0.985 | locus YGL240W, strain doc1, stronger effect = lower value 0.98 | locus YGL248W, strain PDE1, stronger effect = lower value 0.982 | locus YGL253W, strain hxk2, stronger effect = lower value 0.948 | locus YGR078C, strain PAC10, stronger effect = lower value 1.01 | locus YGR135W, strain pre9, stronger effect = lower value 0.985 | locus YGR229C, strain SMI1, stronger effect = lower value 0.998 | locus YGR252W, strain gcn5, stronger effect = lower value 1 | locus YHR013C, strain ard1, stronger effect = lower value 0.948 | locus YHR027C, strain rpn1, stronger effect = lower value 0.982 | locus YHR030C, strain SLT2, stronger effect = lower value 0.987 and 0.975 | locus YHR079C, strain IRE1 (second series), stronger effect = lower value 0.994 | locus YHR079C, strain IRE1, stronger effect = lower value 0.978 | locus YHR094C, strain hxt1, stronger effect = lower value 0.987 | locus YHR129C, strain ARP1, stronger effect = lower value 0.996 | locus YHR142W, strain chs7, stronger effect = lower value 0.955 | locus YHR200W, strain rpn10, stronger effect = lower value 0.989 | locus YIL066C, strain RNR3, stronger effect = lower value 0.979 | locus YIL073C, strain SPO22, stronger effect = lower value 0.945 | locus YIL125W, strain kgd1, stronger effect = lower value 0.983 | locus YIR030C, strain dcg1, stronger effect = lower value 0.979 | locus YJL092W, strain hpr5, stronger effect = lower value 0.974 | locus YJL095W, strain BCK1 (second series), stronger effect = lower value 0.978 | locus YJL095W, strain BCK1, stronger effect = lower value 1 and 0.973 | locus YJL115W, strain asf1, stronger effect = lower value 0.964 | locus YJL129C, strain trk1, stronger effect = lower value 0.954 | locus YJL134W, strain LCB3, stronger effect = lower value 0.984 | locus YJL154C, strain vps35, stronger effect = lower value 0.982 | locus YJL164C, strain tpk1, stronger effect = lower value 0.995 | locus YJL166W, strain qcr8, stronger effect = lower value 0.992 | locus YJL168C, strain set2, stronger effect = lower value 0.992 | locus YJL187C, strain SWE1 (second series), stronger effect = lower value 0.991 | locus YJL187C, strain SWE1, stronger effect = lower value 0.984 | locus YJR043C, strain POL32, stronger effect = lower value 1.01 | locus YJR066W, strain TOR1, stronger effect = lower value 0.927
